In the library only some 3.2% were active in any assay of this set; here they are far more common.
Nrf2 ARE act: qHTS of Nrf2 Activators | AREc32 ARE-luciferase reporter (MCF7-derived line), luminescence, 24 h | Potency, µM (doses to about 46.1 µM), usual class: activators | 410,000 tested, 0.31% active | AID 624171, 2012; also: nearly all actives have a fitted effect of over 65% in size
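AREc32_Fluc, 1000 cells/well, OPTI-MEM + 5% FBS, o/n 37 deg C 5% CO2; 23 nL cpd by pin tool, 24 hr; Steady-Glo 30 min RT, luminescence.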
BRCA1 expr up: qHTS Assay to Identify Small Molecule Activators of BRCA1 Expression | MCF7-BRCA1-FFLuc reporter, luminescence, 48 h; response scale: scaled: vehicle 0%, 10 µM genistein 100% | Potency, µM (series often up to 46.1 µM), actives largely listed as activators | 380,000 tested, 1.1% active | AID 624202, 2012; also: nearly all actives have a fitted effect of over 80% in size
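Reporter cells (MCF7, BRCA1 promoter-firefly luciferase) received library compounds across a concentration series for 48 h. End-point luminescence was measured and concentration-effect curves derived after normalization.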
A549 viability: Nrf2 qHTS screen for inhibitors: counterscreen for cytotoxicity; A549 ARE-Fluc cells, CellTiter-Fluor viability, 18-24 h; Potency, µM (titrated, usually from 46 µM), most hits filed as inhibitors; 390,000 tested, 0.16% active
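Cytotoxicity counterscreen: CellTiter-Fluor fluorescence was measured in A549 ARE_Fluc cells after 18-24 h of compound exposure in a concentration series. The subsequent BugLite luminescent read reports ARE-luciferase activity.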
p53 reactivation: qHTS assay for re-activators of p53 using a Luc reporter; 320,000 tested, 0.063% active; Potency, µM (titrated, usually from 92.2 µM), hits mostly activators; H1299 p53-A138V BP100-luciferase reporter, luminescence, 24 h; AID 504706, 2011; also: nearly all actives have a fitted effect of over 45% in size
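p53-null H1299 cells stably carrying temperature-sensitive p53-A138V and a BP100-luciferase reporter were pinned with compounds (4-point, 1:5 series) and held 24 hrs at 37 deg C. Luminescence was read 10 min after detection reagent.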
IL-2 act: qHTS of IL-2 Activators; IL-2 activation reporter assay, cell-based qHTS; stimulated with anti-CD3/CD4/CD28 beads; in transgenic mouse T cells; activation, % (series mostly up to about 46 µM); 360,000 tested, 0.065% active; in the data active = activation above about 50%; inconclusive = mostly about 30% to 49%
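Readout: EGFP and DsRed signals by fluorescent plate cytometry. Unstimulated transgenic mouse T cells received compound 60 min before antibody-bead stimulation, then incubated 18 h at 37 degrees C.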
Nrf2 inh: Nrf2 qHTS screen for inhibitors; A549 ARE-Fluc reporter, luciferase luminescence, 18-24 h; Potency, µM (doses to about 46 µM), actives largely listed as inhibitors; 360,000 tested, 2.1% active; also: nearly all actives have a fitted effect of over 60% in size
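Cells were seeded and rested 2 h, then exposed to compounds for 18-24 h. CellTiter-Fluor was read first as a viability measure. BugLite was added 15 min before the final luminescent read of ARE-luciferase activity in A549 cells.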
Hits are given with their value. Unless noted, calls follow the shape of the dose curve; as a rule, active = well fitted curve in the direction sought with a large enough effect; inconclusive = small, poorly fitted or top-dose-only effect, or another doubt; inactive = no such curve, though single readings can be large; an effect the other way counts as inactive or inconclusive.

Screening Nc1sccc1C(=O)c1ccc(Cl)cc1 returned Nrf2 ARE act inactive, BRCA1 expr up 6.3µM, A549 viability inactive, p53 reactivation inconclusive, IL-2 act inactive and Nrf2 inh inconclusive.
For CSc1ccccc1C(=O)Nc1ccc2c(c1)CCC2 the results were Nrf2 ARE act inactive, BRCA1 expr up 11µM, A549 viability inactive, p53 reactivation inconclusive, IL-2 act inactive and Nrf2 inh inconclusive.
For CCCCN(C(C)=O)c1ccc2c(c1)C1CC2CCN1C(=O)OCc1ccccc1 (centres undefined) the results were Nrf2 ARE act inactive, BRCA1 expr up inactive, A549 viability inactive, IL-2 act inactive and Nrf2 inh 23.1µM.
CC(C)Nc1oc(-c2cccc3ccccc23)nc1C#N was read as Nrf2 ARE act inactive, BRCA1 expr up 14µM, A549 viability inactive, p53 reactivation inactive, IL-2 act inactive and Nrf2 inh inactive.
Cn1cccc1C(=O)NCCc1ccc(Cl)cc1 was read as Nrf2 ARE act inactive, BRCA1 expr up 7.08µM, A549 viability inactive, p53 reactivation inactive, IL-2 act inactive and Nrf2 inh inconclusive.
Cc1nc2c(C(=O)NCc3ccco3)cnn2c(C)c1Cc1ccc(F)cc1Cl was read as Nrf2 ARE act inactive, BRCA1 expr up inactive, A549 viability inactive, p53 reactivation inactive, IL-2 act inactive and Nrf2 inh inconclusive.
For Cc1ccsc1CCNC(=O)C1CCC(=O)N(CCc2cccc(F)c2)C1 (centres undefined) the results were Nrf2 ARE act inactive, BRCA1 expr up 7.94µM, A549 viability inactive, p53 reactivation inconclusive, IL-2 act inactive and Nrf2 inh inconclusive.
Screening COc1cccc(-c2nc(C(N)=O)c3[nH]c(=O)n(-c4cccc(Cl)c4)c3n2)c1OC returned Nrf2 ARE act inactive, BRCA1 expr up inactive, A549 viability inactive, p53 reactivation inactive, IL-2 act inactive and Nrf2 inh inactive.
CCOC(=O)N/N=C\c1ccc([N+](=O)[O-])s1 was read as Nrf2 ARE act inactive, BRCA1 expr up inactive, A549 viability inconclusive, p53 reactivation inactive, IL-2 act inactive and Nrf2 inh 23µM.
For O=C1CCCC2=C1C1(CCCC1)N=C(Nc1nc3ccccc3n1Cc1ccccc1)N2 the results were A549 viability inactive and Nrf2 inh 16µM.
For CC1CCCCN1Cc1c(O)ccc2c(=O)c(-c3ccc(Cl)cc3)coc12 (centres undefined) the results were Nrf2 ARE act inactive, BRCA1 expr up 10µM, A549 viability inactive, p53 reactivation inactive, IL-2 act inactive and Nrf2 inh inactive.
CCN1CCCC1CNC(=O)c1cc2c(C)nc3ccccc3c2o1 (centres undefined) was read as Nrf2 ARE act inactive, BRCA1 expr up inactive, A549 viability inactive, p53 reactivation inactive, IL-2 act inactive and Nrf2 inh inactive.
For COC(=O)C(Cc1ccc(OC(=O)c2ccc(C(F)(F)F)cc2)cc1)N1Cc2ccccc2C1=O (centres undefined) the results were Nrf2 ARE act inactive, BRCA1 expr up 11.2µM, A549 viability inactive, p53 reactivation inconclusive, IL-2 act inactive and Nrf2 inh inconclusive.
Screening COc1ccccc1N1CCN(S(=O)(=O)c2ccc(-c3cc(C(F)(F)F)on3)s2)CC1 returned Nrf2 ARE act inactive, A549 viability inconclusive and Nrf2 inh inactive.
COc1ccnc(Oc2cccc(C(F)(F)F)c2)c1C(=O)N/C=N/OCc1ccccc1F was read as Nrf2 ARE act inactive, BRCA1 expr up inactive, A549 viability inactive, p53 reactivation inactive, IL-2 act inactive and Nrf2 inh 20.6µM.
`CC1(C)CCC(=O)N2CC[C@H]3C[C@H](OC(=O)Nc4ccccc4)C[C@@H]1[C@H]32` gave Nrf2 ARE act inactive, BRCA1 expr up inconclusive, A549 viability inactive, p53 reactivation inactive, IL-2 act inactive and Nrf2 inh inconclusive.
For Cc1ccc(C)c(NC(=O)Cc2coc3cc(C)cc(C)c23)c1 the results were Nrf2 ARE act inactive, A549 viability inactive and Nrf2 inh inactive.
For O=C(/C=C/c1ccc(F)cc1)Nc1ccc(S(=O)(=O)N2CCOCC2)cc1 the results were Nrf2 ARE act inactive, BRCA1 expr up inactive, A549 viability inactive, p53 reactivation inactive, IL-2 act inactive and Nrf2 inh inconclusive.
For Cc1ccc(CNC(=O)c2nc(SCc3ccc(F)cc3)ncc2Cl)cc1 the results were Nrf2 ARE act inactive, A549 viability inactive and Nrf2 inh inactive.
Screening COc1cc(OC)c(NC(=O)c2cc(CN3CCOCC3)on2)cc1Cl returned Nrf2 ARE act inactive, A549 viability inactive and Nrf2 inh inactive.
O=C1CC(c2ccccc2)CC2=C1C1(CCCCC1)N=C(Nc1nc3ccccc3o1)N2 (centres undefined) was read as A549 viability inactive and Nrf2 inh inactive.
Cc1cccc(NC2=C/C(=N/S(=O)(=O)c3cccs3)c3ccccc3C2=O)c1 was read as Nrf2 ARE act inactive, BRCA1 expr up inactive, A549 viability inconclusive, p53 reactivation inactive, IL-2 act inactive and Nrf2 inh inconclusive.
Screening O=S(=O)(NCC1CCCO1)c1ccccc1 (centres undefined) returned Nrf2 ARE act inactive, BRCA1 expr up inactive, A549 viability inactive, p53 reactivation inactive, IL-2 act inactive and Nrf2 inh inactive.
Screening O=C(CSCc1ccco1)N1CCc2ccccc21 returned Nrf2 ARE act inconclusive, BRCA1 expr up 2.51µM, A549 viability inactive, p53 reactivation inconclusive, IL-2 act inactive and Nrf2 inh inconclusive.
For O=S1(=O)c2ccccc2N(Cc2cccc(Cl)c2)c2ccccc21 the results were Nrf2 ARE act inactive, A549 viability inactive and Nrf2 inh inconclusive.
For CCCOC(=O)CSC1=C(C#N)C(c2ccccc2OCC)C(C#N)C(=O)N1 (centres undefined) the results were Nrf2 ARE act inactive, BRCA1 expr up inactive, A549 viability inactive, p53 reactivation inactive, IL-2 act inactive and Nrf2 inh inactive.
For COCCn1c(COc2ccc(OC)cc2)nc2ccccc21 the results were Nrf2 ARE act inactive, BRCA1 expr up inactive, A549 viability inactive, p53 reactivation inactive, IL-2 act inactive and Nrf2 inh inactive.
For COc1cccc(-c2nc(CS(=O)(=O)CC(=O)NC3CCC(C)CC3)c(C)o2)c1 (centres undefined) the results were Nrf2 ARE act inactive, BRCA1 expr up inactive, A549 viability inactive, p53 reactivation inactive, IL-2 act inactive and Nrf2 inh inconclusive.
`CC(=O)Nc1ccc2c(c1)C(=Nc1ccccc1)c1ccccc1-2` gave Nrf2 ARE act 11.2µM, BRCA1 expr up inactive, A549 viability inactive, IL-2 act inactive and Nrf2 inh inactive.
O=C(CCS(=O)(=O)c1ccc(Cl)cc1)Nc1nc(-c2ccncc2)cs1 was read as Nrf2 ARE act 11.2µM, BRCA1 expr up inactive, A549 viability inactive, p53 reactivation inactive, IL-2 act inactive and Nrf2 inh inactive.

Assay outcomes deposited in PubChem by National Center for Advancing Translational Sciences (NCATS).
